From PubChem BioAssay (NCI)
The panel holds about 79,000 compounds, 15% with a hit somewhere; the sample as a whole holds those more often. Cut-off read from the data, not from the text of the source: active = growth inhibition above about 70%; inactive = the rest.

Columns and labels:
[1] = NCI Yeast Anticancer Drug Screen. Data for the rad50 strain (AID 155);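 note: 0% = growth of vehicle-only cultures of the same strain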; conditions: S. cerevisiae rad50 strain growth inhibition; at 50.0 µM; stronger effect = higher value
How it was run: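 Genetically altered yeast (DNA repair pathway); compound treatment; growth inhibition vs vehicle ctrl.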

[2] = NCI Yeast Anticancer Drug Screen. Data for the mec2-1 strain (AID 157); conditions: S. cerevisiae mec2-1 strain, at 50.0 µM, stronger effect = higher value
How it was run: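 mec2-1 yeast strain, carrying an alteration in DNA damage repair or cell cycle control, was exposed to compounds; growth inhibition was measured relative to vehicle-treated controls.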

[3] = NCI Yeast Anticancer Drug Screen. Data for the sgs1 mgt1 strain (AID 161);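 note: 0% = growth of cultures given vehicle only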; conditions: S. cerevisiae sgs1 mgt1 strain, at 50.0 µM, stronger effect = higher value
How it was run: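 Growth of a repair-deficient yeast mutant was monitored after compound treatment and expressed as inhibition relative to vehicle-treated cultures.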

[4] = NCI Yeast Anticancer Drug Screen. Data for the cln2 rad14 strain (AID 165);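 note: 0% = growth equal to vehicle treated cultures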; conditions: S. cerevisiae cln2 rad14 strain, at 50.0 µM, stronger effect = higher value
How it was run: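 Yeast carrying cln2 and rad14 alterations (cell cycle control and DNA damage repair) were exposed to compounds. Growth inhibition was measured against vehicle-treated controls.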

[5] = NCI Yeast Anticancer Drug Screen. Data for the bub3 strain (AID 167); conditions: S. cerevisiae bub3 mutant strain, at 50.0 µM, stronger effect = higher value
How it was run: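 Yeast carrying a defined mutation is treated with each compound, and growth is compared with that of vehicle-exposed cells to give inhibition.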

[6] = NCI Yeast Anticancer Drug Screen. Data for the mlh1 rad18 strain (AID 175); conditions: S. cerevisiae mlh1 rad18 strain growth inhibition; at 50.0 µM; stronger effect = higher value
How it was run: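 Growth inhibition of the yeast strain was measured after compound exposure and expressed relative to vehicle-treated controls. The strain carries defined defects in DNA damage repair.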

Measured: growth inhibition

CC(C#N)c1cn(S(=O)(=O)c2ccccc2)c2ccccc12 (stereo not given)
inactive: [1] 30.6% | [2] 3.4% | [3] -5.4% | [4] 9.75% | [5] 52.7% | [6] 37%

CC(C)CC(Br)C(=O)NCC(=O)NCC(=O)O (stereo not given)
inactive: [1] 32.3% | [2] -17.1% | [3] -5.35% | [4] 7.95% | [5] 2.85% | [6] -8.95%

CCOC(=O)N/N=C(\Cc1ccccc1)OCC
inactive: [1] 16% | [2] 13.2% | [3] 8.45% | [4] 13.7% | [5] 14.6% | [6] 39.2%

CC1(C)CC(C)(C)[P+]1(C)c1ccccc1
inactive: [1] -0.35% | [2] 16.4% | [3] 12.8% | [4] -3.45% | [5] 15.6% | [6] 10.1%

CSC1=Nc2ccccc2N=C(c2ccccc2)C1
inactive: [1] 41.9% | [2] -10.8% | [3] 52% | [4] 9.05% | [5] 44.8% | [6] 23.3%

CSc1nc(NC2OC(COC(C)=O)C(OC(C)=O)C(OC(C)=O)C2OC(C)=O)c2c(n1)OCC2=O (stereo not given)
inactive: [1] 2.65% | [2] -13.7% | [3] -38% | [4] 28.2% | [5] 30.9% | [6] 18.1%

COc1ccc(/C=N/NC(N)=S)cc1
inactive: [1] 24.1% | [2] 14.6% | [3] 28.6% | [4] -13% | [5] 12.8% | [6] 46.6%

COc1ncc(/C=C2\OC(=O)c3ccccc32)c(OC)n1
inactive: [1] 1.6% | [2] -16.1% | [3] 19.9% | [4] 2.6% | [5] 6.05% | [6] 16.9%

Cc1c(C(CC(=O)c2ccccc2)C(=O)O)c2ccccc2n1C (stereo not given)
inactive: [1] 2.05% | [2] -25.3% | [3] 23.2% | [4] -32.3% | [5] 52% | [6] -11.4%

Cc1cccc(C(C)(C)C)c1NC(=O)C(=O)Cc1nc2ccccc2s1
inactive: [1] -12.1% | [2] 7.05% | [3] 5.6% | [4] -41.7% | [5] 5.4% | [6] 18.2%

CC(=O)c1cc(C(C)=O)c2cc(C)cc(O)c2c1O
inactive: [1] 15.7% | [2] -13.9% | [3] 8.45% | [4] 1.9% | [5] 13.9% | [6] -9.7%

O=C(N/N=C\c1coc([N+](=O)[O-])c1)N/N=C/c1ccoc1
inactive: [1] 0.75% | [2] 14.2% | [3] 3.65% | [4] -25.7% | [5] -8.35% | [6] 1.1%

O=S(=O)(OCC1CC2CCC1CC2)c1ccc(Br)cc1 (stereo not given)
inactive: [1] -17.1% | [2] 1.9% | [3] 9.35% | [4] 0.8% | [5] 10.2% | [6] -22.9%

COc1ccc(N=Cc2ccc(C#N)cc2)cc1
inactive: [1] 9.4% | [2] -25.2% | [3] -7.15% | [4] 7.95% | [5] -12.8% | [6] -4.9%

C=C1C(=O)O[C@@H]2[C@H]1CC[C@H](C)[C@@H]1CCC(=O)[C@@]21C
inactive: [1] 10% | [2] -0.5% | [3] 3.35% | [4] 13.8% | [5] 12.8% | [6] 14.2%

Cc1cc(Cl)nc(Nc2ccccc2)n1
inactive: [1] 13.1% | [2] -2.5% | [3] 3.8% | [4] -1.8% | [5] 9.25% | [6] 13.7%

COc1ccc(/C=N/Nc2nc(C)c3c(n2)Nc2ccccc2NC3=O)cc1
inactive: [1] -15.2% | [2] 10.2% | [3] 3.55% | [4] -1.95% | [5] -1.45% | [6] -19.8%

CC1OC(c2ccccc2Cl)OC1C (stereo not given)
inactive: [1] 1% | [2] -2.75% | [3] -9.7% | [4] -8.5% | [5] -3.05% | [6] -11.7%

O=[N+]([O-])c1ccc(OP2(Oc3ccc([N+](=O)[O-])cc3)=NP(Oc3ccc([N+](=O)[O-])cc3)(Oc3ccc([N+](=O)[O-])cc3)=NP(Oc3ccc([N+](=O)[O-])cc3)(Oc3ccc([N+](=O)[O-])cc3)=NP(Oc3ccc([N+](=O)[O-])cc3)(Oc3ccc([N+](=O)[O-])cc3)=N2)cc1
inactive: [1] -4.5% | [2] -7.9% | [3] -6.35% | [4] -3.7% | [5] -1.65% | [6] -17.2%

Cc1c(C)c(CC(=O)N2CC2)c(C)c(C)c1CC(=O)N1CC1
inactive: [1] -23.4% | [2] 9.75% | [3] -3.9% | [4] -26.1% | [5] 2.65% | [6] -36.2%
